Compound activity from PubChem.
IMPase cell inh: cell-permeable inhibitors of inositol monophosphatase (IMPase). CHO-M1 cells, IP1 accumulation, HTRF TR-FRET ratio. inhibition (IP1 accumulation), % at 46.1 µM. 120,000 tested, under 10 active. P97697; active = well fitted curve in the direction sought with a large enough effect in the signal ratio, not every such curve was filed as active; inconclusive = small, poorly fitted or top-dose-only effect, or a change in a side signal; inactive = no such curve, though single readings can be large or run the other way; the % refers to the signal ratio;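 note: cells stimulated with carbachol in lithium chloride buffer; higher means more IMPase inhibition seen as more IP1 and lower FRET ratio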
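The IP-One HTRF competitive assay in carbachol-stimulated CHO-M1 cells quantifies cellular IP1. Compounds spanned up to 46 uM final, and activity is expressed as AC50 from concentration-response fits of the ratio and donor data.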
IMPase Li inh: cell-permeable IMPase inhibitors with lithium potentiation | CHO-M1 cells, IP1 TR-FRET (IP-One), carbachol + lithium | Potency, µM (titrated, usually from 59.4 µM), actives largely listed as inhibitors | 210,000 compounds, 0.35% hits | AID 1457;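 note: IP1 builds up when IMPase is blocked and the TR-FRET signal falls; nearly all actives have a fitted effect of over 50% in size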
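CHO cells stably expressing M1 receptor (2000/well) were cultured 16–30 h, then exposed to compounds with a small lithium addition for 30 min at 37C. IP1 was measured by TR-FRET competition; AC50 from Hill fits.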
ALDH1A1 inh: blocks purified human ALDH1A1 activity; 220,000 compounds, 7.3% hits; AID 1030; Purified ALDH1A1, NADH fluorescence, propionaldehyde substrate; Potency, µM (series often up to 75.3 µM), actives largely listed as inhibitors; P00352; active = well fitted inhibition curve with a large enough effect, not every such curve was filed as active; inconclusive = small, poorly fitted or top-dose-only effect, or another doubt; inactive = no such curve, though single readings can be large or run the other way
Target sequence (P00352 whole entry, looked up): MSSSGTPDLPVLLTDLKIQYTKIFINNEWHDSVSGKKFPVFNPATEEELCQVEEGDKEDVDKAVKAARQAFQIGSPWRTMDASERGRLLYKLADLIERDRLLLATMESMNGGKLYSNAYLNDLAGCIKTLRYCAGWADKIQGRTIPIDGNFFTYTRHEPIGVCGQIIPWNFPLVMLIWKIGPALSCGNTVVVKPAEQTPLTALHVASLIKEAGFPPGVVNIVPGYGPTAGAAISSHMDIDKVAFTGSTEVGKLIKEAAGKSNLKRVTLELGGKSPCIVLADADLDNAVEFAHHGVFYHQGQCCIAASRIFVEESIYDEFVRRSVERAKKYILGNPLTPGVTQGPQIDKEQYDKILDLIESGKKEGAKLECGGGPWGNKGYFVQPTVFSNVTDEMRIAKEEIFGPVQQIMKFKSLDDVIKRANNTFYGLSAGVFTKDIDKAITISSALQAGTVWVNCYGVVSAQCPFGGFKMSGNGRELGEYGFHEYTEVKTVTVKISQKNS
HPGD block: HPGD (human) dehydrogenase inhibition; P15428; purified HPGD, NADH fluorescence kinetic, PGE2 substrate; Potency, µM, hits mostly inhibitors; 150,000 compounds, 4.3% hits; AID 894; active = well fitted inhibition curve with a large enough effect, not every such curve was filed as active; inconclusive = small, poorly fitted or top-dose-only effect, or another doubt; inactive = no such curve, though single readings can be large or run the other way
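20 nM HPGD preincubated 15 min at room temperature with compound in 50 mM Tris-HCl pH 8, 0.01% Tween 20. Started with 1 mM NAD+ and 30 uM prostaglandin E2; NADH fluorescence (360/450 nm) read 5 times over 30-s intervals, last minus first.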
ALOX12 inhib: inhibitors of human 12-lipoxygenase (ALOX12); AID 1452; Potency, µM (doses to about 57.1 µM), actives largely listed as inhibitors; purified 12-hLO, xylenol orange hydroperoxide absorbance; 150,000 compounds, 0.12% hits; note: nearly all actives have a fitted effect of over 55% in size
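150 nM 12hLO, 25 mM Hepes pH 7.0 + 0.01% Triton X-100; cpd preinc 15 min RT; 40 uM arachidonic acid, 30 min RT; Fe-XO 30 min; A573/A405 ratio as read-out.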
NPSR antag: neuropeptide S receptor (human) antagonism, cAMP; 220,000 compounds, 1% hits; Q6W5P4; AID 1461; Potency, µM (titrated, usually from 38.3 µM), actives largely listed as inhibitors; CHO-NPSR cells, cAMP TR-FRET, antagonist mode; note: nearly all actives have a fitted effect of over 50% in size
Large screens that a line does not name were inactive. The list is not random: actives were taken first. Their share in the collection is about 8.9%. Unless noted, calls come from the whole dose curve; as a rule, active = well fitted curve in the direction sought with a large enough effect; inconclusive = small, poorly fitted or top-dose-only effect, or another doubt; inactive = no such curve, though single readings can be large; an effect the other way counts as inactive or inconclusive.

O=C(CSc1ccccc1Cl)c1ccco1	none
CCOC(=O)c1c(NC(=O)c2ccco2)sc2c1CCCCC2	ALDH1A1 inh inconclusive, HPGD block inconclusive, NPSR antag inconclusive
COc1ccc(COC(=O)N/N=C2/C[C@@H](O)[C@@H](O)[C@@H]3[C@@H]4C(=O)N([C@@H](C)c5ccccc5)C(=O)[C@H]4CC[C@H]23)cc1	none (no result: IMPase cell inh, IMPase Li inh, HPGD block, ALOX12 inhib, NPSR antag)
COc1ccc(-c2coc3cc(O)ccc3c2=O)c(OC)c1O	ALDH1A1 inh inconclusive, HPGD block inconclusive (no result: IMPase cell inh, NPSR antag)
CN(C)S(=O)(=O)c1ccc(NC(=O)CCNC(=O)c2ccc([N+](=O)[O-])cc2)cc1	ALDH1A1 inh 10µM (no result: IMPase cell inh, HPGD block, ALOX12 inhib)
COc1c(O)cc(O)cc1O	none (no result: IMPase cell inh, NPSR antag)
O=C(CSc1nnnn1C1CCCC1)Nc1cccc(NC(=O)c2ccco2)c1	ALDH1A1 inh inconclusive
CC(c1ccccc1)n1cc(C(=O)NCC2COc3ccccc3O2)nn1 (stereo unspecified)	none
O=C(NCc1ccccc1)NC1CC2CCC(C1)N2Cc1ccco1 (stereo unspecified)	none
CC1=Nn2c(nc3sc4c(c3c2=O)CCCC4)SC1	HPGD block inconclusive (no result: IMPase cell inh)
Cc1cc(N2CCC(C)CC2)c(F)cc1[N+](=O)[O-]	ALDH1A1 inh 10µM
Cc1[nH]nc2c1C(c1ccc(N(C)C)cc1)C1=C(CC(C)(C)CC1=O)N2 (stereo unspecified)	none (no result: IMPase cell inh, HPGD block, ALOX12 inhib)
O=C(CSc1nnnn1C1CCCC1)Nc1ccc(F)cc1	ALDH1A1 inh inconclusive
CCC(C)c1ccc(NC(=S)NCc2cccnc2)cc1 (stereo unspecified)	ALDH1A1 inh 16µM, HPGD block inconclusive
COc1cc(-n2c(C)nc3cc(C(=O)N4CCOCC4)ccc32)cc(OC)c1OC	HPGD block 32µM
O=C(COC(=O)/C=C/c1cccs1)Nc1nc(-c2cccc(Br)c2)cs1	none (no result: IMPase cell inh, IMPase Li inh, ALDH1A1 inh, HPGD block, ALOX12 inhib)
O=C1COc2ccc(C(=O)COC(=O)/C=C/c3cccc(F)c3)cc2N1	none (no result: IMPase cell inh, IMPase Li inh, HPGD block, ALOX12 inhib)
CN1CCN(c2ccc(NC(=O)c3ccc(-c4cccc([N+](=O)[O-])c4)o3)cc2)CC1	none (no result: IMPase cell inh, HPGD block, ALOX12 inhib)
COc1ccc(C(=O)Nc2ccccc2C(=O)NCCN2CCOCC2)cc1	ALDH1A1 inh inconclusive
Cc1cccc(NC(=S)NC2CC3CCCC(C2)N3CC(C)C)c1 (stereo unspecified)	none
COc1ccc(CNC(=O)CN(Cc2ccccc2)S(=O)(=O)c2ccc(Cl)cc2)cc1	ALDH1A1 inh inconclusive, NPSR antag inconclusive
CC1CCN(C(=O)CSc2nc3ccccc3s2)CC1	ALDH1A1 inh inconclusive, HPGD block 14µM
COc1ccc(CN=Cc2c(O)[nH]c3ccccc23)cc1	none (no result: IMPase cell inh, HPGD block, ALOX12 inhib)
COc1cc2nc(C3CCC3)n(NC(=O)COc3ccccc3)c(=O)c2cc1OC	none
O=C(O)c1ccc(-n2nc(C(F)(F)F)c3c2-c2ccoc2CC3)cc1	IMPase cell inh inconclusive, HPGD block 22µM
COc1cccc(C2C(C(=O)/C=C/c3ccco3)=C(O)C(=O)N2CCN2CCOCC2)c1 (stereo unspecified)	none (no result: IMPase cell inh, HPGD block, ALOX12 inhib)
O=C(/C=C/c1ccc(O)cc1)c1ccccc1O	ALDH1A1 inh 20µM, HPGD block inconclusive, ALOX12 inhib inconclusive (no result: IMPase cell inh, NPSR antag)
Cc1ccc(CNC(=O)CSc2ccc(-c3ccco3)nn2)cc1	ALDH1A1 inh 14µM
COc1ccc(-c2coc3cc(O)ccc3c2=O)c(O)c1O	ALDH1A1 inh 8.9µM, HPGD block 7.1µM (no result: IMPase cell inh, NPSR antag)
O=C1CC(c2ccccc2)c2c(O)cc(O)cc2O1 (stereo unspecified)	ALDH1A1 inh inconclusive
CC(=O)Nc1ccc2nc(-c3ccc(Br)o3)[nH]c2c1	ALDH1A1 inh 31.6µM (no result: IMPase cell inh)
COCCCN1C(=O)C(O)=C(C(=O)c2ccco2)C1c1ccccc1 (stereo unspecified)	IMPase cell inh inconclusive, IMPase Li inh 7.9µM, ALDH1A1 inh 28µM, NPSR antag inconclusive
Cc1oc(-c2ccccc2)cc1C(=O)Nc1ccccc1	none
CSC1=NC(=O)/C(=C/c2ccc(SC)cc2)S1	ALDH1A1 inh inconclusive (no result: IMPase cell inh, HPGD block, ALOX12 inhib)
CC(=O)c1sc(NC(=O)COc2ccccc2)nc1C	IMPase Li inh 10µM, ALDH1A1 inh inconclusive (no result: IMPase cell inh, HPGD block, ALOX12 inhib)
Cc1onc(-c2ccccc2)c1CNS(=O)(=O)c1cccc(Cl)c1	ALDH1A1 inh inconclusive (no result: IMPase cell inh, IMPase Li inh, HPGD block, ALOX12 inhib)
CN(C)C(=O)CNc1n[nH]c(=S)[nH]c1=O	none (no result: IMPase cell inh, IMPase Li inh, HPGD block, ALOX12 inhib)
CC(=O)Nc1ccc(C2=NN(CC#N)C(=O)SC2)cc1	none
O=C(CSc1nnnn1C1CCCCC1)Nc1ccccc1F	ALDH1A1 inh 4µM (no result: IMPase cell inh, HPGD block, ALOX12 inhib)
